PubChem BioAssay AID1159580 (chemical genetic matrix, 2015)
Values joined by “and” are separate entries in the source; they are usually repeats but may differ in a detail not shown here. Equal values may be shown once. Screen size: about 5,500 compounds; about 2,000 (36%) were called active. Another 18% or so got no clear call; they are omitted. Rule as the data show it: active = normalized growth mostly below about 0.91 (no sharp cut-off); inconclusive = no clear call, values can overlap the other calls; inactive = mostly above about 0.92. This is one part of the list.

Assay: chemical genetic growth profiling, strain panel (AID 1159580);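 also: tested at 20 µM; growth read once vehicle control cultures reached saturation at 30 °C; 1 = growth at the plate median or of vehicle wells; lower values mean less growth of the strain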
Conditions: S. cerevisiae deletion strains, growth OD

Measured: normalized growth

CN(C)CCOC(=O)COc1ccc(Cl)cc1
inactive: locus YAL013W, strain DEP1, active compounds read low 1.02 | locus YAL021C, strain ccr4, active compounds read low 0.955 | locus YAL026C, strain drs2, active compounds read low 0.968 | locus YAL030W, strain snc1, active compounds read low 0.973 | locus YAL040C, strain CLN3, active compounds read low 1.06 | locus YBL061C, strain skt5, active compounds read low 0.966 | locus YBR009C, strain hhf1, active compounds read low 0.984 | locus YBR021W, strain FUR4, active compounds read low 0.95 | locus YBR023C, strain chs3, active compounds read low 0.965 | locus YBR171W, strain sec66, active compounds read low 0.969 | locus YBR229C, strain ROT2, active compounds read low 1.01 | locus YBR231C, strain swc5, active compounds read low 0.96 | locus YBR279W, strain paf1, active compounds read low 0.987 | locus YCL011C, strain gbp2, active compounds read low 0.957 | locus YCL016C, strain dcc1, active compounds read low 0.969 | locus YCL029C, strain bik1, active compounds read low 1.04 | locus YCL061C, strain MRC1, active compounds read low 0.969 | locus YCL069W, strain vba3, active compounds read low 0.974 | locus YCR088W, strain abp1, active compounds read low 0.956 | locus YDL005C, strain med2, active compounds read low 0.972 | locus YDL035C, strain GPR1, active compounds read low 1.05 | locus YDL040C, strain nat1, active compounds read low 0.973 | locus YDL074C, strain BRE1, active compounds read low 1.05 | locus YDL101C, strain DUN1, active compounds read low 1.02 | locus YDL134C, strain PPH21, active compounds read low 1.01 | locus YDL185W, strain tfp1, active compounds read low 1.03 | locus YDL192W, strain arf1, active compounds read low 1.04 | locus YDR001C, strain nth1, active compounds read low 0.965 | locus YDR069C, strain doa4, active compounds read low 0.953 | locus YDR101C, strain arx1, active compounds read low 1.03 | locus YDR150W, strain NUM1, active compounds read low 1.03 | locus YDR159W, strain sac3, active compounds read low 0.944 | locus YDR162C, strain NBP2, active compounds read low 1.03 | locus YDR195W, strain ref2 1.02 | locus YDR297W, strain sur2, active compounds read low 0.963 | locus YDR318W, strain mcm21, active compounds read low 1.06 | locus YDR334W, strain swr1, active compounds read low 0.933 | locus YDR335W, strain msn5, active compounds read low 0.969 | locus YDR388W, active compounds read low 1.03 | locus YDR392W, strain spt3, active compounds read low 0.974 | locus YEL003W, strain gim4, active compounds read low 0.957 | locus YEL037C, strain rad23, active compounds read low 0.969 | locus YEL061C, strain CIN8 (second series), active compounds read low 0.972 | locus YEL061C, strain CIN8, active compounds read low 1.02 | locus YER002W, strain NOP16, active compounds read low 0.971 | locus YER015W, strain faa2, active compounds read low 0.972 | locus YER016W, strain bim1, active compounds read low 0.968 | locus YER110C, active compounds read low 1.05 | locus YER111C, strain swi4, active compounds read low 0.98 | locus YER155C, strain BEM2 (second series), active compounds read low 0.962 | locus YER155C, strain BEM2, active compounds read low 1.01 | locus YER167W, strain BCK2, active compounds read low 1.01 | locus YFR010W, strain ubp6, active compounds read low 0.965 | locus YGL078C, strain dbp3, active compounds read low 1.04 | locus YGL086W, strain mad1, active compounds read low 1.06 | locus YGL167C, strain pmr1, active compounds read low 0.968 | locus YGL173C, strain kem1, active compounds read low 0.975 | locus YGL227W, strain vid30, active compounds read low 0.965 | locus YGL240W, strain doc1, active compounds read low 0.967 | locus YGL248W, strain PDE1, active compounds read low 1.01 | locus YGL253W, strain hxk2, active compounds read low 0.968 | locus YGR078C, strain PAC10, active compounds read low 1.05 | locus YGR135W, strain pre9, active compounds read low 1.03 | locus YGR229C, strain SMI1, active compounds read low 1.06 | locus YGR252W, strain gcn5, active compounds read low 1.01 | locus YHR013C, strain ard1, active compounds read low 0.983 | locus YHR027C, strain rpn1, active compounds read low 0.96 | locus YHR030C, strain SLT2, active compounds read low 1.02 and 1.08 | locus YHR079C, strain IRE1 (second series), active compounds read low 1.03 | locus YHR079C, strain IRE1, active compounds read low 1.11 | locus YHR094C, strain hxt1, active compounds read low 1.02 | locus YHR129C, strain ARP1, active compounds read low 1.02 | locus YHR142W, strain chs7, active compounds read low 0.962 | locus YHR200W, strain rpn10, active compounds read low 1.06 | locus YIL066C, strain RNR3, active compounds read low 1.04 | locus YIL073C, strain SPO22, active compounds read low 1.08 | locus YIL125W, strain kgd1, active compounds read low 1.01 | locus YIR030C, strain dcg1, active compounds read low 1.03 | locus YJL092W, strain hpr5, active compounds read low 0.943 | locus YJL095W, strain BCK1 (second series), active compounds read low 0.965 | locus YJL095W, strain BCK1, active compounds read low 1.05 and 1.09 | locus YJL115W, strain asf1, active compounds read low 0.947 | locus YJL129C, strain trk1, active compounds read low 1 | locus YJL134W, strain LCB3, active compounds read low 1.01 | locus YJL154C, strain vps35, active compounds read low 0.971 | locus YJL164C, strain tpk1, active compounds read low 0.97 | locus YJL166W, strain qcr8, active compounds read low 0.981 | locus YJL168C, strain set2, active compounds read low 1.02 | locus YJL187C, strain SWE1 (second series), active compounds read low 1.04 | locus YJL187C, strain SWE1, active compounds read low 0.981 | locus YJR043C, strain POL32, active compounds read low 1.09 | locus YJR066W, strain TOR1, active compounds read low 0.974 | locus YJR075W, strain HOC1, active compounds read low 0.98
active: locus YDR137W, strain rgp1, active compounds read low 1.21 [resistant] | locus YDR502C, strain sam2, active compounds read low 1.09 [resistant]
